These results are taken from ChEMBL document CHEMBL1961873, “Compounds: GSK PKIS; Assays: Nanosyn kinase panel” (2012).

In test [1] the target is Sphingosine kinase 1 (Homo sapiens) (UniProt Q9NYA1). To be noted: at 1 µM.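 Also: mean SPHK1 inhibition value reported from the GSK PKIS kinase panel screen.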
For test [2], the target named is T1, Sphingosine kinase 2 (Homo sapiens) (UniProt Q9NRA0).
T1 sequence (whole entry): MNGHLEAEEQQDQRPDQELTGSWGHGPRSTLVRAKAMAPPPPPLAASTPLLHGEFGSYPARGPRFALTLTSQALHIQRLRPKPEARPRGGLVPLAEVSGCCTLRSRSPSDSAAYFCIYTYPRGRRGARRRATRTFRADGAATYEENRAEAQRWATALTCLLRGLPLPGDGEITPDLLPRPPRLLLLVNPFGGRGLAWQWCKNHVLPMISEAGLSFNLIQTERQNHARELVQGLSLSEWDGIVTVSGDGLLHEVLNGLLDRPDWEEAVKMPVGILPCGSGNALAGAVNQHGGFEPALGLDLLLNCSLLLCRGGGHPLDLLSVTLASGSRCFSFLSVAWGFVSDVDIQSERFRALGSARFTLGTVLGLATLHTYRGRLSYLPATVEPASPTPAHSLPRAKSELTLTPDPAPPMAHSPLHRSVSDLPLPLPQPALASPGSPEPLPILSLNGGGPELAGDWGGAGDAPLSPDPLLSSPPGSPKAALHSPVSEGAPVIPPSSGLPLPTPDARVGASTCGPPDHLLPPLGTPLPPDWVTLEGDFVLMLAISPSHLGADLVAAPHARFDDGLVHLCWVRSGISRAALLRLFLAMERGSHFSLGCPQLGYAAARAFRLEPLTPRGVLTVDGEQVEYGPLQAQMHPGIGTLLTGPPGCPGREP
To be noted: at 0.1 µM.

The target of test [3] is T1, Sphingosine kinase 2 (Homo sapiens). Particulars: at 1 µM.
For test [4], the target named is Casein kinase II subunit alpha (Homo sapiens) (UniProt P68400). Particulars: at 0.1 µM.
Chain of Casein kinase II subunit alpha (Homo sapiens) (P68400 whole entry, looked up): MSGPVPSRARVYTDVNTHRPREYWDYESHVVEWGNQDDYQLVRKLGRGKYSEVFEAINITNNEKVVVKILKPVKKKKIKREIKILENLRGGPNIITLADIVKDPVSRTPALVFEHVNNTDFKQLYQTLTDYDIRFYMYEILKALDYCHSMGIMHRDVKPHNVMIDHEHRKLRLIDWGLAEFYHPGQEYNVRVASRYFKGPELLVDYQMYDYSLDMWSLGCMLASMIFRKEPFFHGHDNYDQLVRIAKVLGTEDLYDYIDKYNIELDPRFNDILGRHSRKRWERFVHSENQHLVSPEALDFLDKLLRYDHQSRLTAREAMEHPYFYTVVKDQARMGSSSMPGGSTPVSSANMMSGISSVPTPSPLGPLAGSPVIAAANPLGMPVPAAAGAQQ
The target is the same in test [5]. To be noted: at 1 µM.
Test [6] concerns the target T2, Inhibitor of nuclear factor kappa-B kinase subunit alpha (Homo sapiens) (UniProt O15111).
T2 sequence (whole entry): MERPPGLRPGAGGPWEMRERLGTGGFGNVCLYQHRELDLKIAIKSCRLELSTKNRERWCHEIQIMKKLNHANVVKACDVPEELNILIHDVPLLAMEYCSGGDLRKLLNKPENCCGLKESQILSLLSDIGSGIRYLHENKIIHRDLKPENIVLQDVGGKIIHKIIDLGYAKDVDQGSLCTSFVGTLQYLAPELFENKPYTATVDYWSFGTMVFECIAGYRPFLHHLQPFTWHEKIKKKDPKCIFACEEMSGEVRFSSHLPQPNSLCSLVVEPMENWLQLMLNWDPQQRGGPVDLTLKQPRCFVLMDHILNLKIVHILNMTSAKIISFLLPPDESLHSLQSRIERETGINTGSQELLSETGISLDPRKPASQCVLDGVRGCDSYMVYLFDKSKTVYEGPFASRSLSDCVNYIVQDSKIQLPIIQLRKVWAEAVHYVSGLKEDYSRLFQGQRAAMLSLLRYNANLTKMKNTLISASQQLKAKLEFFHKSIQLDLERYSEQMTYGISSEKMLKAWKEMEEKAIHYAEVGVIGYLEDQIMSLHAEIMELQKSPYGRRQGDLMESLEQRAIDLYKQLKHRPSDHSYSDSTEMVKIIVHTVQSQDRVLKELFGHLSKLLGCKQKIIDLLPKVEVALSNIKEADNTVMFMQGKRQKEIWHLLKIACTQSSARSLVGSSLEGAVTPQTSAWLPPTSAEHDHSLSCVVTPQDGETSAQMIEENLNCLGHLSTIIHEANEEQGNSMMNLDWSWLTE
To be noted: at 0.1 µM.

Test [7] addresses T2, Inhibitor of nuclear factor kappa-B kinase subunit alpha (Homo sapiens). To be noted: at 1 µM.
Test [8] deals with T3, Inhibitor of nuclear factor kappa-B kinase subunit beta (Homo sapiens) (UniProt O14920).
T3 sequence (whole entry): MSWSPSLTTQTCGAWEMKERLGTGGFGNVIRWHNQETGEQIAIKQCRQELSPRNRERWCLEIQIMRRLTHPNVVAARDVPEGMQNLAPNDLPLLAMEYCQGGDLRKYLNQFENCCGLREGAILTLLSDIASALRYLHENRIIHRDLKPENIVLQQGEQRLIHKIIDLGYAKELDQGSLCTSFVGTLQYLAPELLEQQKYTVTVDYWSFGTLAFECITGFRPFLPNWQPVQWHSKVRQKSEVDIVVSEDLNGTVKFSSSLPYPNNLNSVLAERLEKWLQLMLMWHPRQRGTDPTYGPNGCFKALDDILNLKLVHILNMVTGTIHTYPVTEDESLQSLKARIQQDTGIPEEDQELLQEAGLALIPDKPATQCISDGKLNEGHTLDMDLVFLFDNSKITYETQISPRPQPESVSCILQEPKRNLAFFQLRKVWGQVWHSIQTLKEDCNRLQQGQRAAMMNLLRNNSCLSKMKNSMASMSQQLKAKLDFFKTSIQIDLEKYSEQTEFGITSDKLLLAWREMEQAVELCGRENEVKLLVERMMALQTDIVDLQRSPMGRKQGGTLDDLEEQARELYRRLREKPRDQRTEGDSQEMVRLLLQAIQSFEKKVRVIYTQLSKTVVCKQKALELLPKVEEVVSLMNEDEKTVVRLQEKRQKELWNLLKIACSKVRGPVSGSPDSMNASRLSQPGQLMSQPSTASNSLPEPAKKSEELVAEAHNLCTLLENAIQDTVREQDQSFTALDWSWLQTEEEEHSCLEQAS
To be noted: at 0.1 µM.

The target of test [9] is T3, Inhibitor of nuclear factor kappa-B kinase subunit beta (Homo sapiens). To be noted: at 1 µM.
In test [10] the target is T4, Inhibitor of nuclear factor kappa-B kinase subunit epsilon (Homo sapiens) (UniProt Q14164).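 Also: mean inhibition of IKKε reported, from the GSK PKIS dataset.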
T4 sequence (whole entry): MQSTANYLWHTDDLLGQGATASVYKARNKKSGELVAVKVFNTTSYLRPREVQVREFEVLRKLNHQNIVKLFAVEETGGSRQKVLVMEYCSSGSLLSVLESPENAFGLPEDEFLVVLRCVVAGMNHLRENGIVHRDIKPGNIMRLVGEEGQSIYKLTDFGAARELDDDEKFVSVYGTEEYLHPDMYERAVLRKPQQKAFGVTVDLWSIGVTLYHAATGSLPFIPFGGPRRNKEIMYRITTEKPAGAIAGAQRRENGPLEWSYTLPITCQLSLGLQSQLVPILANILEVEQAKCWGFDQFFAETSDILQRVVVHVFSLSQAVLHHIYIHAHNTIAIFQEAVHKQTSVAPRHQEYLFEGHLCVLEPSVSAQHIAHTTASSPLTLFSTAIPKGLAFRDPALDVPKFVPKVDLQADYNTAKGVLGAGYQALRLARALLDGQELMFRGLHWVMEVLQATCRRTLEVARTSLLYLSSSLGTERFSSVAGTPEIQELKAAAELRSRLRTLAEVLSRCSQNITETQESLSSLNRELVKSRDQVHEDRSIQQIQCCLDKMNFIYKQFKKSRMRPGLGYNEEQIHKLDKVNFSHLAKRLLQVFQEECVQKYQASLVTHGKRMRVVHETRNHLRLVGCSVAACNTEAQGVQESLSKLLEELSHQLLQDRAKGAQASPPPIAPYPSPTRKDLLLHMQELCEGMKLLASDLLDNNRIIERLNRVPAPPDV
Particulars: at 0.1 µM.

A word on the inhibition: it is the drop in the measured response relative to a control, in per cent.

Chain of Sphingosine kinase 1 (Homo sapiens) (Q9NYA1 whole entry): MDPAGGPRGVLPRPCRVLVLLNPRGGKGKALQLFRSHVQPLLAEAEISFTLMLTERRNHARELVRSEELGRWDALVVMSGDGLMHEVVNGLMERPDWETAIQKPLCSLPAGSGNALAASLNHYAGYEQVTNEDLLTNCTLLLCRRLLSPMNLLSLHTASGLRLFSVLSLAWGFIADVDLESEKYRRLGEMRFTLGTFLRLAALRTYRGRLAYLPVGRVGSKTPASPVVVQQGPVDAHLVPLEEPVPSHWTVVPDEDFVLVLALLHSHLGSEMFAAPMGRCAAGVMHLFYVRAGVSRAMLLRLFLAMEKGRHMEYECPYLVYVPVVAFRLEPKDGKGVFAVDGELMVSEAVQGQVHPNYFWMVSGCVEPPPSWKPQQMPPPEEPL

As to `COc1cc2ncn(-c3cc(OCc4ccccc4C(F)(F)F)c(C(N)=O)s3)c2cc1OC`, the inhibition in [1] was -5.26%; in test [2], 0.75%; in [3], -2%; in test [4] it was 7.47%; in test [5], 8.83%; in [6], 9.42%. Further, the inhibition came out at 3.6% in test [7], 5.69% in test [8], 5.75% in test [9] and 6.51% in test [10].

Consider `Cc1ccc(NC(=O)c2ccnc(N3CCCC3)c2)cc1-c1ccc(C(=O)NCC2CC2)cc1`, for which the inhibition in test [1] was 0.63%; in test [2], 0.74%; in [3], -0.47%; in [4], 7.04%; in test [5] it was 4.49%; in test [6] it was 0.55%. In addition, the inhibition in [7] was determined as 0.16%; in test [8], 9.14%; in test [9], 9.33%; in test [10], 5.82%.

On to `CCCN1CCC(Oc2cc(Nc3nc(Nc4cccc(F)c4C(N)=O)c4cc[nH]c4n3)c(OC)cc2Cl)CC1`, for which the inhibition in test [1] is 0.63%; in test [2], -0.36%; in [3], 0.09%; in [4] it was 0.96%; in test [5], 7.7%; in test [6] it was -0.06%. Besides, the inhibition in [7] was -9.18%; in test [8] it was -1.77%; in test [9], -4.88%; in test [10] it was -2.26%.

Take `COc1cc2ncn(-c3cc(O[C@@H](C)c4ccccc4Cl)c(C(N)=O)s3)c2cc1OC`: the inhibition is -1.61% in [1]; -0.7% in test [2]; 0% in test [3]; 6.99% in test [4]; 3.34% in test [5]; 4.16% in [6]. The inhibition in test [7] was found to be 8.5%; in test [8], 6.47%; in [9], 4.88%; in [10], 5.3%.

As for `CS(=O)(=O)CCNCc1nc(-c2ccc3ncnc(Nc4ccc(F)c(Cl)c4)c3c2)cs1`, the inhibition was 0.42% in test [1]; 0.49% in test [2]; -0.93% in test [3]; 1.14% in [4]; 5.94% in [5]; -4.65% in test [6]. For the same molecule, the inhibition in test [7] was -4.39%; in [8], -0.32%; in [9] it was 1.99%; in test [10] it was 1.53%.

Consider `O=C1Nc2ccc(C(=O)c3ccco3)cc2C1=Cc1cc(Cl)c(O)c(Cl)c1`, for which the inhibition in [1] was -1.68%; in test [2] it was 1.43%; in test [3], 1.2%; in test [4], 18%; in test [5], 55.2%; in test [6] it was 2.59%. Besides, the inhibition in [7] was 8.32%; in test [8], 5.21%; in test [9], 2.45%; in [10] it was 24.9%.

Consider `CCn1c(-c2nonc2N)nc2cncc(C(=O)N3CCNCC3)c21`, for which the inhibition in test [1] is -1.31%; in test [2], 2.81%; in test [3], 0.77%; in test [4], 4.04%; in test [5] it was 2.82%; in test [6], 1.05%. For the same molecule, the inhibition in test [7] is 5.47%; in test [8] it was 6.46%; in [9] it was 8.59%; in test [10], 12.2%.

In the case of `Cc1cccc(-c2n[nH]cc2-c2ccc3ncccc3n2)n1`, the inhibition in test [1] is -1.51%; in test [2], 0.61%; in test [3], 0.2%; in test [4], 1.46%; in test [5], 4.82%; in test [6] it was 2.07%. Moreover, the inhibition in test [7] is 5.93%; in test [8], 0.87%; in test [9], 0.63%; in test [10], 0.62%.
